Assay [1] in a line: qHTS assay to identify small molecule antagonists of the sonic hedgehog signaling (Shh) pathway (AID 1259369). Note: nearly all actives have a fitted effect of over 45% in size. Note: potency is the fitted concentration of half-maximal effect. In a few lines:
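NIH/3T3 stable Gli1-Luc clone, 2,000 cells/well, 4hr settle; cpd + conditioned medium 24hr; Luc reagent 30min RT; luminescence.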

The target of assay [2] is Estrogen receptor beta (Homo sapiens) (UniProt Q92731). Nature of the assay: qHTS assay to identify small molecule antagonists of the estrogen receptor beta (ER-beta) signaling pathway (AID 1259378; active = well fitted inhibition curve with a large enough effect in the signal ratio in the repeat runs, not every such curve was filed as active; the % refers to the signal ratio; note: potency is the fitted concentration of half-maximal effect). The gist of the method:
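ER-beta-UAS-bla HEK293T cells in 2% charcoal-stripped FBS medium treated with compound plus 1nM final 17-beta-estradiol for 16 hr at 37C. Beta-lactamase reporter read by FRET substrate fluorescence after 2 hours at room temperature.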
(In qHTS, concentration-response curves come from the screen itself.)

Assay [3] can be described thus: qHTS assay to identify small molecule agonists of the androgen receptor (AR) signaling pathway in the presence of an antagonist - cell viability counter screen (AID 1259379; active = well fitted curve in the direction sought with a large enough effect in the repeat runs; an effect the other way counts as inactive or inconclusive; note: nearly all actives have a fitted effect of over 25% in size; note: potency is the fitted concentration of half-maximal effect). In a few lines: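 MDA-kb2 viability measured by CellTiter-Fluor fluorescence in the same wells as the luciferase signal; nilutamide 3.0uM final; 15-point compound titration; 16 hr at 37C.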
Assay [4] can be described thus: qHTS assay to identify small molecule antagonists of the estrogen receptor beta (ER-beta) signaling pathway - cell viability counter screen (AID 1259382; active = well fitted curve in the direction sought with a large enough effect in the repeat runs; an effect the other way counts as inactive or inconclusive; note: nearly all actives have a fitted effect of over 55% in size; note: potency is the fitted concentration of half-maximal effect). In a few lines:
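Readout: luminescence, CellTiter-Glo, same wells as bla assay. System: ER-beta-UAS-bla GripTite HEK293T, 2% charcoal-stripped FBS. Exposure: compounds plus 1nM 17-beta-estradiol, 16 hr, 37C.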

The target of assay [5] is Estrogen receptor (Homo sapiens) (UniProt P03372). Description: qHTS assay to identify small molecule agonists of the estrogen receptor alpha (ER-alpha) signaling pathway in the presence of an antagonist (AID 1259383). Note: top concentration of the series differs between compounds; nearly all actives have a fitted effect of over 15% in size. In a few lines:
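Quantitative HTS confirmation: compounds titrated at 15 concentrations onto estrogen-deprived VM7Luc4E2 cells carrying a four-ERE luciferase construct, with ICI-182,780 present at 10.0nM final. Signal is luminescence after 22hr exposure.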

Assay [6] in a line: qHTS assay to identify small molecule agonists or antagonists of the thyroid stimulating hormone receptor (TSHR) signaling pathway - wild type cell line counter screen (AID 1259384). In a few lines:
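Wild-type Hek293 cells, 800/well, 18 h at 37C, then compound with Ro20-1724 for 30 min RT. cAMP by HTRF (cAMP-d2/anti-cAMP cryptate), 1 h RT, fluorescence read. 15 concentrations, triplicates.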

The target in assay [7] is Estrogen receptor beta (Homo sapiens) (UniProt Q92731). Description: qHTS assay to identify small molecule agonists of the estrogen receptor beta (ER-beta) signaling pathway (AID 1259377; active = well fitted activation curve with a large enough effect in the signal ratio in the repeat runs, not every such curve was filed as active; the % refers to the signal ratio). The gist of the method: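 Measured by fluorescence intensity from a B/G FRET beta-lactamase substrate (2 h, room temperature) in ER-beta-UAS-bla HEK293T cells treated with DMSO-dissolved compounds for 16 hr at 37C and 5% CO2.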
Estrogen receptor beta (Homo sapiens), sequence (Q92731 whole entry, looked up): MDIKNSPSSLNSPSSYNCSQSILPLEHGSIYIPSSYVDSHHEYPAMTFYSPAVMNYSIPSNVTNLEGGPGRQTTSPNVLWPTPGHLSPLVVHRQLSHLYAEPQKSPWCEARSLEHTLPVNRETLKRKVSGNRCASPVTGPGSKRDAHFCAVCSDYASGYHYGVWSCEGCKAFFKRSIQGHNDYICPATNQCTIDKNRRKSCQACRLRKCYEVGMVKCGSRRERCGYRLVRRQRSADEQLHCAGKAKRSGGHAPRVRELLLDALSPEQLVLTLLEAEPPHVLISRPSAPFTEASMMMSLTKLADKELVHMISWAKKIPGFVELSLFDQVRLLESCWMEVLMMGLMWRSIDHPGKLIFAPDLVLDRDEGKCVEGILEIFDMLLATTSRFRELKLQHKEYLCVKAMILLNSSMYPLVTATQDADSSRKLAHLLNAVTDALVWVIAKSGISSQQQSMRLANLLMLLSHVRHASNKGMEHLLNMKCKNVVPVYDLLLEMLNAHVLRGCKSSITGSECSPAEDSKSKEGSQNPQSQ

For assay [8], the target named is Thyrotropin receptor (Homo sapiens) (UniProt P16473). Description: qHTS assay to identify small molecule antagonists of the thyroid stimulating hormone receptor (TSHR) signaling pathway (AID 1259385). Note: nearly all actives have a fitted effect of over 20% in size. Note: potency is the fitted concentration of half-maximal effect. In a few lines: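 TSHR-HEK293 cells (800/well) plated 18 h, then compounds with Ro20-1724 and TSH at 1.5 ng/mL final, 30 min at room temperature. cAMP quantified by HTRF (cAMP-d2/anti-cAMP-cryptate, 1 h); 15 concentrations in triplicate.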
Thyrotropin receptor (Homo sapiens), sequence (P16473 whole entry, looked up): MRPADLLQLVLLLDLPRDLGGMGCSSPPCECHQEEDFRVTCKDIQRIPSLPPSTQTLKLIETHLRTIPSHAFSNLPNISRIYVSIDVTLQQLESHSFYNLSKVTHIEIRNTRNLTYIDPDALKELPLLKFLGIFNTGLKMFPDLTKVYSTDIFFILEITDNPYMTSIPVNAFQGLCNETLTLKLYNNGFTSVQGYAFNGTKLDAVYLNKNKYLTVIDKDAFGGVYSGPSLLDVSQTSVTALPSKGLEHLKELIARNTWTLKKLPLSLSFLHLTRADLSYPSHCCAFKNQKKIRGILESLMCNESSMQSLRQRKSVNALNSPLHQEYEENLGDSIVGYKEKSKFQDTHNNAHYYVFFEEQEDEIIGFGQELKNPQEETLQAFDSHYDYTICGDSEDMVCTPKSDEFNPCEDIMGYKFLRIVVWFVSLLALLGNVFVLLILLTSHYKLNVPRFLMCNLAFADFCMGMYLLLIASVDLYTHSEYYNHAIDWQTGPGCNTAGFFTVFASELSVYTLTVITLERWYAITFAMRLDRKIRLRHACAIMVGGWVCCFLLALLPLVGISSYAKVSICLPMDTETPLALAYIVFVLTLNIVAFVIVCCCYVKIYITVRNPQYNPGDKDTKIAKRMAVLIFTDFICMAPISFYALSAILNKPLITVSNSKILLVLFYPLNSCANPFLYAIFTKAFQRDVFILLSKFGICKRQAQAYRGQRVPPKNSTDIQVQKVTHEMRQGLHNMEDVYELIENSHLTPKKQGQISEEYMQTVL

A short description of assay [9]: qHTS assay to identify small molecule agonists of the estrogen receptor beta (ER-beta) signaling pathway - cell viability counter screen (AID 1259380; active = well fitted curve in the direction sought with a large enough effect in the repeat runs; an effect the other way counts as inactive or inconclusive; note: nearly all actives have a fitted effect of over 30% in size; note: potency is the fitted concentration of half-maximal effect). The gist of the method:
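Measured: luminescence from CellTiter-Glo after 30 min at room temperature, added to wells already read for the LiveBLAzer FRET reporter (2 hr substrate); ER-beta-UAS-bla HEK293T cells had 16 hr compound treatment at 37C, 5% CO2.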

The target of assay [10] is Androgen receptor (Homo sapiens) (UniProt P10275). Nature of the assay: qHTS assay to identify small molecule agonists of the androgen receptor (AR) signaling pathway in the presence of an antagonist (AID 1259381). Note: nearly all actives have a fitted effect of over 15% in size. The gist of the method:
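Luminescent ONE-Glo read, 30min at room temperature, follows 16hr compound exposure (15 concentrations) of MDA-kb2 cells at 37C, 0% CO2, with nilutamide added at 3.0uM final.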

This note sets out measurements from PubChem BioAssay (Tox21).

Inconclusive results are not listed. Activity calls are given as the source filed them. Unless noted, calls come from the whole dose curve.

Androgen receptor (Homo sapiens), sequence (P10275 whole entry, looked up): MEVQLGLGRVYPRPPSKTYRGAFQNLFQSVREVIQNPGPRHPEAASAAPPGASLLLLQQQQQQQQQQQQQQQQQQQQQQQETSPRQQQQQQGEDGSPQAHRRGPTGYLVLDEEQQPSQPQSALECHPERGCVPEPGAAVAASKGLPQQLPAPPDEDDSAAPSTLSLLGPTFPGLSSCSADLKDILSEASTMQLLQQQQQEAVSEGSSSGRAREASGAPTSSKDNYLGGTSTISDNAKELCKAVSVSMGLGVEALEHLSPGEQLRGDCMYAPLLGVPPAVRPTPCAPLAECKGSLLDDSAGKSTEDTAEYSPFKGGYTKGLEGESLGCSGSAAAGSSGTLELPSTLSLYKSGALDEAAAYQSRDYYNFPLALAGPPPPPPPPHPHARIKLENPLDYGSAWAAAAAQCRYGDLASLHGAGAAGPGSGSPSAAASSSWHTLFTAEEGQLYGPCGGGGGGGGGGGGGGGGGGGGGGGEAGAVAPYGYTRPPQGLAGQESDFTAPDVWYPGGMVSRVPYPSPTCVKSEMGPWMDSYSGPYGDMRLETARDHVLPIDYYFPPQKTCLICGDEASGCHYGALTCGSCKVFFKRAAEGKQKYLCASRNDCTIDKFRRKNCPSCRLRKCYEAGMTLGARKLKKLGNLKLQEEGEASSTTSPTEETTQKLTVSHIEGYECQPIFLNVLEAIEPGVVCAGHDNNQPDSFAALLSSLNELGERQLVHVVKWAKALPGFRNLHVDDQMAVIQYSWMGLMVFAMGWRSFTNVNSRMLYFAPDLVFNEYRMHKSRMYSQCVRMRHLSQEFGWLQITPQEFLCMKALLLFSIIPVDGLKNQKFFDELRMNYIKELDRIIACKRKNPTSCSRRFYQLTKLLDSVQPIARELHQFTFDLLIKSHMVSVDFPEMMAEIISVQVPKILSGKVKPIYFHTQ
Estrogen receptor (Homo sapiens), sequence (P03372 whole entry, looked up): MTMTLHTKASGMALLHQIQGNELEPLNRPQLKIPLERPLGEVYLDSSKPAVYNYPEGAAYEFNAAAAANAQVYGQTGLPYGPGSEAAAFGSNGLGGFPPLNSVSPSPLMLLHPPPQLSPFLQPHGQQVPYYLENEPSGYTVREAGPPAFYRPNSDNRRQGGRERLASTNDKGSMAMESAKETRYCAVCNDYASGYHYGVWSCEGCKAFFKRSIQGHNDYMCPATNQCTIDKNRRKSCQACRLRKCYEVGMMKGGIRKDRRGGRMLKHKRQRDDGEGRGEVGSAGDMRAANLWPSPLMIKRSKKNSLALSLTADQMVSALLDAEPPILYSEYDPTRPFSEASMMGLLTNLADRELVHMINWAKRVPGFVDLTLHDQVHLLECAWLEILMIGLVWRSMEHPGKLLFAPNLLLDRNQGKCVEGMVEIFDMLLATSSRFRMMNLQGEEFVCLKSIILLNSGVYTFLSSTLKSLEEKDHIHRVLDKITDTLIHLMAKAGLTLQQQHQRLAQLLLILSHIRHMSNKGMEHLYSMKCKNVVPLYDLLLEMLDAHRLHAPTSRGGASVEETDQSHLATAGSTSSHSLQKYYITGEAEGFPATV

Turning to `O=C1c2ccccc2C(=O)C1(O)O`, the Potency in [1] is 15.4 µM (active). The Potency entry in [2], in assay [3], in assay [4] and in assay [5] was “inactive” each time. Further, the compound was classed as inactive in assay [6].
Turning to `Nc1nnc(-c2ccc([N+](=O)[O-])o2)o1`, the Potency result in assay [1], in assay [7], in assay [4], in [5] and in assay [8] was “inactive” in each case. In addition, in assay [3], the Potency is 54.5 µM (active). Also, the result in assay [6] was inactive.
With `C[C@@H](O[C@H]1OCCN(Cc2n[nH]c(=O)[nH]2)[C@H]1c1ccc(F)cc1)c1cc(C(F)(F)F)cc(C(F)(F)F)c1`, the Potency in assay [1] is 13.3 µM (active); in [9] it was 26.6 µM (active); in [4] it was 29.8 µM (active). The Potency result in assay [7] and in [10] was “inactive” each time. In assay [6], the call was inactive.
As for `Cc1cccc(N(C)C(=S)Oc2ccc3c(c2)CCC3)c1`, the Potency result in assay [1], in assay [7], in [3], in [4] and in [5] was “inactive” throughout.
On to `CC1(C)[C@H](C(=O)O)N2C(=O)C[C@H]2S1(=O)=O`, for which the Potency entry in [1], in assay [3], in [9], in assay [4] and in assay [5] was “inactive” in each case. Moreover, the Potency in assay [2] is 11.9 µM (active).
As to `CN1C(=O)c2ccccc2C1=O`, the Potency in [1] is 43.3 µM (active). Further, the Potency result in assay [2], in assay [3], in [9], in assay [4] and in assay [8] was “inactive” each time. In assay [6], the compound was called inactive.
With `C=CC(=O)OCC1CC2CC1C1CCC(COC(=O)C=C)C21` (stereo unspecified), the Potency in assay [1] was 19.3 µM (active). Also, the Potency entry in assay [7], in assay [3] and in assay [4] was “inactive” each time. The result in assay [6] was inactive.
With `c1csc(SSc2cccs2)c1`, the Potency in assay [1] and in assay [9] was 13.7 µM (active) in each case. Besides, the Potency result in assay [7] and in [8] was “inactive” in each case. In assay [6], the call was inactive.
For `CC(C)(O)c1ccc(CNC(=O)c2cccnc2Oc2ccc3nonc3c2)cc1`, the Potency in [1] is 0.486 µM (active). The Potency result in [7], in assay [3], in assay [4], in assay [5] and in [8] was “inactive” each time. The compound was classed as inactive in assay [6].
For `O=C(O)CCc1nc(-c2ccccc2)c(-c2ccccc2)o1`, the Potency result in assay [1], in assay [7], in [3], in [4], in [5] and in [8] was “inactive” throughout. Moreover, in assay [6], the compound was called inactive.
As to `Oc1cc2c(cc1O)[C@H]1c3ccc(O)c(O)c3OC[C@@]1(O)C2`, the Potency in assay [1] was 17.4 µM (active); in [3], 61.9 µM (active). The Potency entry in [7], in [9], in assay [4] and in assay [5] was “inactive” throughout.
`CC(=O)N/N=C/c1ccc([N+](=O)[O-])o1`: the Potency in assay [1] is 26.6 µM (active). Also, the Potency entry in assay [2], in [3], in assay [9], in assay [4] and in [5] was “inactive” in each case. In assay [6], the call was inactive.
As for `C[C@@H]1CN(CCCn2c3ccccc3c3ccccc32)C[C@H](C)N1`, the Potency was 10.6 µM (active) in assay [1]; 13.3 µM (active) in assay [2]; 10.6 µM (active) in assay [9]; 11.9 µM (active) in [4]; 33.5 µM (active) in assay [8]. Moreover, the Potency entry in assay [7] was “inactive”. Besides, in assay [6], the compound was called inactive.
Consider `CCOc1cccc(-n2cc(C(=O)N3CCN(c4cc(C(=O)O)c5ccccc5c4)CC3)nc2-c2ccc(C)cc2)c1`, for which the Potency result in [1], in assay [7], in [3] and in assay [10] was “inactive” in each case. Further, the Potency in assay [9] was 14.7 µM (active).
For `CCCCCCCCOc1ccc(C(=O)O)cc1`, the Potency entry in assay [1], in assay [7], in [3], in assay [4] and in assay [8] was “inactive” throughout. In assay [6], the call was inactive.
In the case of `CS(=O)(=O)c1ccc(-c2cn3ccccc3n2)cc1`, in assay [1], the Potency was 33.5 µM (active). In addition, the Potency result in assay [7], in assay [3], in assay [10], in assay [4] and in assay [5] was “inactive” each time. For the same compound, the compound was called inactive in assay [6].
`O=C(O)c1ccc(OCCCOc2ccc(C(=O)O)cc2)cc1`: the Potency result in assay [1], in assay [2], in assay [3], in assay [9], in [4] and in assay [8] was “inactive” each time. Moreover, in assay [6], the compound was classed as inactive.
As for `CC(=O)OCCN(CCOC(C)=O)c1ccc(N=Nc2ccc([N+](=O)[O-])cc2C#N)cc1`, the values for the Potency in [1] and in [3] were 30.6 µM (active) and 54.5 µM (active), respectively. Further, the Potency entry in [7] and in [4] was “inactive” in each case. Further, the call in [6] was inactive.
